# SUMO Mot1 rescue: yeast Mot1-301 growth rescue at high temperature, primary screen, SUMOylation pathway inhibitor project, S. cerevisiae, ATP luminescence, 38.5C; S. cerevisiae Mot1-301 growth rescue; percent above DMSO median, 100 means doubled; growth rescue, % at 18.8 µM; actives 1% (n = 320,000); AID 2716, 2010;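 active = every valid replicate shows activation above 250% relative to neutral control wells; inactive = the rest, any valid replicate at or below 250%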;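 also: OY570 slx delta 5 strain wells were the positive control but not used for scaling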
# Efflux pump mplx: inhibitors of Candida efflux pumps in yeast, primary screen, S. cerevisiae, Nile Red, multiplex; S. cerevisiae Candida pump triplex; inhibition, % at 10 µM; actives 0.44% (n = 330,000); AID 485275, 2010;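 active = plate passing quality check with inhibition over a set limit, or well fluorescence over plate mean plus 4 SD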;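 also: Nile Red retained in pooled yeast measured as flow cytometry median fluorescence; 0% = buffer negative control and 100% = Enniatin B positive control; higher means more Nile Red kept so more efflux inhibition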
# AHR activator: AHR activators, primary screen, cell-based, luminescence, luciferase reporter, human | Aryl hydrocarbon receptor (Homo sapiens), P35869 | AHR-responsive luciferase reporter cells | actives 2.5% (n = 320,000) | activation, % at 5 µM; in the data active = activation above about 47%;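 also: 0% = vehicle wells and 100% = reference agonist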
# A1 inh: caspase 3/7 activation in MEF A1-2A-BIM cells, primary screen, A1 inhibitor project, cell-based, luminescence, HTS; Caspase-Glo 3/7 luminescence, 3 h; percent of clofoctol response, vehicle zero; caspase activation, % (concentration not given with the values); actives 0.066% (n = 330,000); AID 2462, 2010;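 active = over half of replicate activation scores above 10%, or exactly half above 10 with the replicate mean above 10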
# VLA-4 inh: inhibition in human VLA-4 binding assay, primary screen, VLA-4 allosteric modulator project, MLPCN library, flow cytometry, VLA-4 expressing cells | actives 0.2% (n = 330,000) | ligand binding flow cytometry | inhibition, % (about 7 µM as worked out from the volumes in the protocol); in the data active = inhibition above about 50%
# Target sequence (P13612 whole entry, looked up): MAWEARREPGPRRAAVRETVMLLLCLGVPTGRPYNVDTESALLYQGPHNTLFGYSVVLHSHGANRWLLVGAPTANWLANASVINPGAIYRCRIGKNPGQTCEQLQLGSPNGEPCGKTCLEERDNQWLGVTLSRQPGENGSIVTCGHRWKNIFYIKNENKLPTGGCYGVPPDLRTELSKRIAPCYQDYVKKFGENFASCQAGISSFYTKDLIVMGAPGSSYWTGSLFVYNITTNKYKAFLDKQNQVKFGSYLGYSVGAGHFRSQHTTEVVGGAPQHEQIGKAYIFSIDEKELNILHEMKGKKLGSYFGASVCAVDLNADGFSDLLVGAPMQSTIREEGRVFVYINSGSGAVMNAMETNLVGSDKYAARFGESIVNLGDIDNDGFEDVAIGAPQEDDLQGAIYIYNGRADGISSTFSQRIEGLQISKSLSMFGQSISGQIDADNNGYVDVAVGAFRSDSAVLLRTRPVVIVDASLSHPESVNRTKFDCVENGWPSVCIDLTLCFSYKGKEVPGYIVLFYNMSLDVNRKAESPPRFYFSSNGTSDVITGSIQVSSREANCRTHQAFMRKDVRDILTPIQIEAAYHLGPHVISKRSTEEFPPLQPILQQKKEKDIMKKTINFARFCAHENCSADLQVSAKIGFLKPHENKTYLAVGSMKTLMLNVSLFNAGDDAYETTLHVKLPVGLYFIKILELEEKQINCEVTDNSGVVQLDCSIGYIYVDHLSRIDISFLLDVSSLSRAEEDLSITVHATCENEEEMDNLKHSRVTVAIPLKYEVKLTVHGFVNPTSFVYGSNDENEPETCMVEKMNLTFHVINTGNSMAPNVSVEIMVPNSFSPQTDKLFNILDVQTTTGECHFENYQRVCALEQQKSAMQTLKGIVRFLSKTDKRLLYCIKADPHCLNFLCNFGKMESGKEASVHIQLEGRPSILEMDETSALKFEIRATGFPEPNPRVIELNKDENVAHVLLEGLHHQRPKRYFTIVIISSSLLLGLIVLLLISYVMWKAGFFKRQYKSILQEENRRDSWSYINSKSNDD
# ALR inh: inhibitors of human ALR sulfhydryl oxidase, primary screen, biochemical, H2O2 detection, HRP-luminol luminescence, single point; actives 3.8% (n = 290,000); purified ALR, DTT oxidation; FAD-linked sulfhydryl oxidase ALR (Homo sapiens), P55789; inhibition, % (concentration not given with the values);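 active = mean replicate inhibition above about 79%, with every replicate also reaching it, limit read from the data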
# Numbers without * were called inactive; · = no result given. Most compounds without a hit are left out; they make up all but 7.2% or so of the library.
SMILES,SUMO Mot1 rescue,Efflux pump mplx,AHR activator,A1 inh,VLA-4 inh,ALR inh
O=C(CN1C(=O)COc2ccccc21)NC1CCCC1,4,0,1,0,8,-1
COc1ccc(NC(=O)[C@@H]2[C@@H]3C(=O)N(C4CCCCC4)C(=O)[C@@H]3C3c4ccccc4C=CN32)cc1 (some centres undefined),-6,0,90*,0,-4,·
Cc1cc(NCCCCO)n2c(nc3ccccc32)c1C#N,-15,0,0,-1,-12,-9
CCOc1ccccc1C(=O)Nc1cc(C)ccc1NC(=O)c1ccco1,-6,0,68*,-1,5,3
Cc1c(NC(=O)Nc2ccc(C(C)(C)C)cc2)c(=O)n(-c2ccccc2)n1C,-18,0,3,0,9,-6
Cc1cc2cc(C=C(C#N)C#N)c(Cl)nc2cc1C,-10,0,33,0,22,98*
COc1ccc(/C=N/Nc2nnc(-c3ncc[nH]3)c3ccccc23)cc1,13,0,62*,-1,2,10
CCN(C(=O)COC(=O)C(Cc1ccccc1)N1C(=O)c2ccccc2C1=O)C1CCS(=O)(=O)C1 (centres undefined),-18,0,2,0,2,-16
COc1ccc2cc(S(=O)(=O)n3cnc(C)c3)ccc2c1,0,0,2,2,7,98*
O=C(N/N=C/c1ccccn1)c1cc(-c2ccc(Cl)cc2)nc2ccccc12,-3,0,50*,-1,2,·
O=C(CCc1nc(-c2ccccc2Cl)no1)NCc1ccco1,1,0,1,0,2,·
Cc1cc(C)nc(/N=C(\N)N2CCc3ccccc32)n1,-12,0,54*,-3,-5,4
COc1cccc2c1oc1c(SCc3nc4ccccc4[nH]3)nc(C)nc12,13,0,59*,-2,12,-8
CCCCCCCCCCOC(=O)c1csc2nnsc12,-3,0,0,0,5,-1
O=C(CNC(=O)c1ccc(Br)o1)OCc1ccc(Br)cc1,63,0,-1,1,3,-3
O=C(COc1ccc2c(c1)OCO2)Nc1nccs1,-27,0,59*,-12,-3,·
Cc1cc(C)c(S(=O)(=O)N2CCCC(C(=O)NC3CC3)C2)c(C)c1 (centres undefined),1,0,2,0,-4,-10
O=C1c2cccc3c([N+](=O)[O-])ccc(c23)C(=O)N1c1nccs1,242,1.2*,-6,-1,-75,17
CCOC(=O)C1CCN(Cc2cnc(Oc3ccc(Cl)cc3C)s2)CC1,117,0,2,0,-8,-2
Cc1nc2scc(-c3cccs3)c2c(=O)[nH]1,5,0,-1,0,-13,-2
COc1cc(C(=O)OCCN2CCOCC2)ccc1O,6,0,6,-2,5,96*
CC1CCCCN1S(=O)(=O)c1ccc(C(=O)Nc2nnc(-c3ccccc3Cl)o2)cc1 (centres undefined),-18,0,-1,1,-2,-1
COC(=O)CSc1nc(-c2ccccc2)nc2ccc(F)cc12,-14,0,35,0,-1,18
Nc1nnc(SCc2ccc(Cl)cc2)s1,-8,0,1,0,6,-6
COc1ccc(CCN2C(=O)CC(NNC(=O)c3ccccc3Br)C2=O)cc1OC (centres undefined),-10,0,1,1,-2,-2
SMILES,SUMO Mot1 rescue,Efflux pump mplx,AHR activator,A1 inh,VLA-4 inh,ALR inh
COc1cc2c(cc1OC)CN(C(=O)c1ccc(Cl)c(S(=O)(=O)N3CCCC3)c1)CC2,29,0,7,-2,-14,-11
CCn1cc(C(=O)NC2CCCCCC2)c2cc(OC)c(OC)cc2c1=O,-1,0,1,-2,-12,-4
O=c1[nH]c2ccccc2nc1CCc1ccccc1,-13,0,58*,-1,9,-8
Cc1ccc(NC(=O)c2cncc(Br)c2)cc1S(=O)(=O)N(C)C,-3,0,67*,1,5,0
Cc1cccc(Nc2nc(N)c([N+](=O)[O-])c(N3CCOCC3)n2)c1,9,0,14,0,-20,48
CC(C)N1CCC2(CC1)N=C(c1ccc3c(c1)OCO3)CC(c1cc(Cl)ccc1O)N2 (centres undefined),791,0,76*,0,1,20

# Screening results (PubChem)
